Structures are written as SMILES. The panel holds about 83,000 compounds, 20% with a hit somewhere; the sample as a whole holds those more often.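 Interpretation: 100, growth as untreated; towards 0, rising growth inhibition; 0, no net growth; 0 to -100, cell death. Compounds scoring below 10 were considered active.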 A number with no mark means an inactive call. Activity calls are given as the source filed them.

In PubChem BioAssay (NCI) one finds growth data, which are given here for nine compounds.

Holding throughout (test): NCI-60 one-dose screen, 48 h (100 = growth as untreated, 0 = no growth, -100 = all killed)
The subject of one test is HCT-15 colon. To be noted: 10 µM unless noted.
Another test deals with SNB-75 CNS. The settings on record: 10 µM.
The subject of another test is SNB-19 CNS. To be noted: 10 µM unless noted.
A further test relates to U251 CNS. The settings on record: 10 µM unless noted.
In the next test the test system is PC-3 prostate. To be noted: 10 µM unless noted.
The subject of a further test is UACC-62 melanoma. The settings on record: 10 µM unless noted.
Another test deals with LOX IMVI melanoma. To be noted: 10 µM unless noted.
The test system of another test is SK-MEL-28 melanoma. The settings on record: 10 µM unless noted.
The next test has as its system EKVX NSCLC. The settings on record: 10 µM unless noted.
A further test relates to SN12C renal. The settings on record: 10 µM unless noted.
In another test the test system is UO-31 renal. To be noted: 10 µM unless noted.
In another test the test system is TK-10 renal. To be noted: 10 µM unless noted.
The next test relates to ACHN renal. The settings on record: 10 µM unless noted.
Another test relates to CAKI-1 renal. The settings on record: 10 µM unless noted.
For the next test, the system named is A498 renal. The settings on record: 10 µM unless noted.
Another test has as its system CCRF-CEM leukemia. To be noted: 10 µM unless noted.
The subject of a further test is MOLT-4 leukemia. To be noted: 10 µM unless noted.
The subject of another test is SK-MEL-2 melanoma. The settings on record: 10 µM unless noted.
Another test concerns SK-MEL-5 melanoma. The settings on record: 10 µM unless noted.

In the case of `CCN(CC)CCOc1ccc(Cl)c(C)c1`, the growth in the test with HCT-15 colon was 104%; in the test on SNB-75 CNS, 93.4%; in the test on SNB-19 CNS, 101%; in the test on U251 CNS it was 107%; in the test with PC-3 prostate, 101%; with UACC-62 melanoma, 104%. Moreover, the growth with LOX IMVI melanoma was 101%; with SK-MEL-28 melanoma, 107%; in the test with EKVX NSCLC it was 111%; in the test with SN12C renal it was 108%; with UO-31 renal, 86.5%; with TK-10 renal it was 116%. Also, the growth in the test on ACHN renal was 104%; in the test with CAKI-1 renal it was 102%; in the test with A498 renal, 103%; in the test on CCRF-CEM leukemia, 98.4%; in the test on MOLT-4 leukemia it was 99.8%.
In the case of `COc1ccc2c(c1)C(c1cc(OC)c3c(c1)OCO3)C1=C(COC1=O)N2` (configuration not stated), the growth in the test with HCT-15 colon was 26.2%; in the test on SNB-75 CNS, 43.6%; in the test on SNB-19 CNS it was 35.2%; in the test on U251 CNS, 20.3%; in the test with PC-3 prostate it was 21.9%; in the test with UACC-62 melanoma, 46.7%. Besides, the growth is 20.1% in the test on LOX IMVI melanoma; 60% in the test on SK-MEL-28 melanoma; 33.2% with SK-MEL-2 melanoma; 41.1% in the test with EKVX NSCLC; 28% in the test on SN12C renal; 62% with UO-31 renal. Further, the growth is 60.8% in the test on TK-10 renal; 51.1% in the test with CAKI-1 renal; 30% with A498 renal; 7.1% (active) with CCRF-CEM leukemia; 16.5% in the test with MOLT-4 leukemia.
For `S=C1CC(=S)NC(=S)N1`, the growth is 116% with HCT-15 colon; 92.5% in the test on SNB-75 CNS; 103% in the test with U251 CNS; 107% in the test on PC-3 prostate; 105% in the test on SK-MEL-5 melanoma; 100% in the test with UACC-62 melanoma. The growth was 94.6% in the test with LOX IMVI melanoma; 108% with SK-MEL-28 melanoma; 107% in the test with SK-MEL-2 melanoma; 107% in the test with EKVX NSCLC; 96.1% in the test with SN12C renal; 88% in the test with UO-31 renal. The growth in the test on TK-10 renal is 110%; with CAKI-1 renal, 101%; in the test on A498 renal, 90.2%; with CCRF-CEM leukemia, 105%; with MOLT-4 leukemia, 95.3%.
Take `C=C(C)[C@@H]1C[C@@H]2Cc3cc(F)ccc3N1O2`: the growth was 92.9% in the test with HCT-15 colon; 105% in the test with SNB-19 CNS; 89.5% with U251 CNS; 95% in the test on PC-3 prostate; 95.3% in the test with SK-MEL-5 melanoma; 95% in the test on UACC-62 melanoma. For the same compound, the growth with LOX IMVI melanoma was 94.6%; in the test with SK-MEL-28 melanoma it was 107%; with SK-MEL-2 melanoma it was 98.1%; in the test with EKVX NSCLC it was 85.9%; with SN12C renal, 98.6%; in the test on UO-31 renal it was 77.4%. The growth with TK-10 renal is 97%; in the test on ACHN renal, 95.4%; with CAKI-1 renal, 98%; in the test on A498 renal, 95.2%; in the test on CCRF-CEM leukemia, -47.4% (active).
`Cc1ccc(-c2nc(C#N)c(S(=O)(=O)n3nc(-c4ccccc4)cc3N)o2)cc1`: the growth with HCT-15 colon is 67.6%; in the test with SNB-19 CNS, 93.7%; in the test on U251 CNS, 96.7%; with PC-3 prostate, 101%; in the test with SK-MEL-5 melanoma it was 99.8%; in the test with UACC-62 melanoma it was 94.3%. In addition, the growth in the test with LOX IMVI melanoma is 28%; in the test on SK-MEL-28 melanoma, 108%; with SK-MEL-2 melanoma, 99.4%; in the test with EKVX NSCLC, 99%; in the test with SN12C renal it was 90.2%; in the test with UO-31 renal, 92%. In addition, the growth in the test on TK-10 renal was 18.1%; in the test on ACHN renal, 25.3%; in the test with CAKI-1 renal, -41.1% (active); with A498 renal, 126%; with CCRF-CEM leukemia it was 4.2% (active); in the test with MOLT-4 leukemia, 1.21% (active).
With `COc1ccc(C(=O)NC(=O)Nc2cc3c(cc2F)/C(=C/c2[nH]c(C)c(CCC(=O)O)c2C)C(=O)N3)c(F)c1`, the growth with HCT-15 colon was 28%; in the test with SNB-75 CNS, 9.65% (active); in the test with SNB-19 CNS, 20%; in the test with U251 CNS it was 9.72% (active); in the test on PC-3 prostate it was 22.6%; with SK-MEL-5 melanoma, 59.6%. The growth in the test with UACC-62 melanoma is 31.3%; in the test with LOX IMVI melanoma, 38.5%; with SK-MEL-2 melanoma it was 22.1%; in the test with EKVX NSCLC it was 65.3%; in the test on SN12C renal, 27.6%; in the test on UO-31 renal, 58.6%. The growth with ACHN renal was 65.5%; with A498 renal, 12.3%; in the test on CCRF-CEM leukemia, 7.61% (active).
For the compound `O=C1CCCCC1(c1ccccc1)c1ccccc1`, the growth in the test with HCT-15 colon was 91.3%; in the test on SNB-75 CNS it was 88.8%; in the test with U251 CNS, 108%; with SK-MEL-5 melanoma, 99.1%; in the test on UACC-62 melanoma, 99.7%; with LOX IMVI melanoma it was 94%. For the same compound, the growth in the test with SK-MEL-28 melanoma was 95.6%; with SK-MEL-2 melanoma it was 100%; with EKVX NSCLC, 91.2%; with SN12C renal, 104%; with UO-31 renal, 98.8%; in the test on ACHN renal, 101%. For the same compound, the growth was 82.4% in the test with CAKI-1 renal, 101% in the test on CCRF-CEM leukemia and 105% with MOLT-4 leukemia.
`Cn1ccc(Nc2nccc(Oc3ccc(C(=O)Nc4cccc(F)c4)c(Cl)c3)n2)c1`: the growth in the test with HCT-15 colon was 91.9%; in the test with SNB-19 CNS it was 77.6%; in the test with U251 CNS, 96.2%; in the test with PC-3 prostate, 63.6%; in the test on SK-MEL-5 melanoma, 39.5%; in the test on UACC-62 melanoma it was 66.8%. The growth was 91.9% with LOX IMVI melanoma; 96.6% in the test with SK-MEL-28 melanoma; 58% in the test with SK-MEL-2 melanoma; 47.1% with EKVX NSCLC; 73.4% in the test with SN12C renal; 62.6% in the test on UO-31 renal. The growth in the test on TK-10 renal was 54.4%; with ACHN renal it was 44.7%; with CAKI-1 renal, 69.6%; in the test with A498 renal, 46.9%; in the test with CCRF-CEM leukemia it was 58.4%; in the test with MOLT-4 leukemia, 83.3%.
Regarding `COc1cc2c(=O)n(C3CCCCCC3)c3c4cc[nH]c4ncc3c2cc1OC`, the growth in the test with HCT-15 colon was 62.9%; with SNB-19 CNS it was 85.1%; in the test on U251 CNS it was 67%; in the test with PC-3 prostate, 78.1%; with SK-MEL-5 melanoma, 87.2%; in the test on UACC-62 melanoma, 99.9%. Moreover, the growth was 60.8% in the test with LOX IMVI melanoma; 105% in the test with SK-MEL-28 melanoma; 90.3% with SK-MEL-2 melanoma; 91.8% in the test with EKVX NSCLC; 55.6% in the test with SN12C renal; 81.2% in the test with UO-31 renal. The growth with TK-10 renal was 96.3%; in the test on ACHN renal it was 70.5%; in the test on CAKI-1 renal, 73.7%; with A498 renal, 24.6%; in the test with CCRF-CEM leukemia it was 51.1%; with MOLT-4 leukemia, 40.9%.
